For seven sequences, PBM binding z-score results are on record in the supplement of paper PMC6555819.

Common to all, as to assay: PBM binding z-score (relative to random genomic background probes); higher = stronger binding; sequences stand for … in GC…GCGATTGACAGCGTAGAATGAAGG
The subject of assay [1] is FXR:RXRa (NR concentration 270 nM, RXRa partner concentration 90 nM). The procedure, abridged:
(§1)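 Binding buffer was PBS pH 7.4 with 2% milk, 0.02% Triton X-100, 1 mM DTT, 0.2 mg/mL BSA and 0.4 mg/ml salmon testes DNA. In it, ligand-free nuclear receptor dimers were incubated 1 h on custom Agilent 4×180K protein-binding microarrays carrying double-stranded probes. Antibodies against each partner (one per run) detected binding, and z-scores were calculated against random background probes after regression normalization of scanned fluorescence.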

For assay [2], the system named is LXRa:RXRa (NR concentration 270 nM, RXRa partner concentration 90 nM). The procedure, abridged: as §1
The subject of assay [3] is LXRa homodimer (NR concentration 270 nM). The method in brief: as §1
Assay [4] deals with LXRb:RXRa (NR concentration 270 nM, RXRa partner concentration 90 nM). The method in brief:
as §1

In assay [5] the test system is LXRb homodimer (NR concentration 270 nM). The procedure, abridged:
as §1

The subject of assay [6] is PPARa:RXRa (NR concentration 270 nM, RXRa partner concentration 90 nM). The method in brief: as §1
Assay [7] concerns PPARg:RXRa (NR concentration 180 nM, RXRa partner concentration 90 nM). The method in brief: as §1
Assay [8] deals with PPARg:RXRa 270nM:90nM, anti-RXR (NR concentration 270 nM, RXRa partner concentration 90 nM). The procedure, abridged:
as §1

Assay [9] deals with PPARg:RXRa 30nM:10nM, anti-RXR (NR concentration 30 nM, RXRa partner concentration 10 nM). The procedure, abridged:
as §1

Assay [10] relates to PPARg:RXRa 90nM:30nM, anti-RXR (NR concentration 90 nM, RXRa partner concentration 30 nM). The method in brief:
as §1

Assay [11] has as its system PPARg:RXRa DBDmut IVT, anti-RXR (DBD mutation: RXRa K156A/R161A, NR concentration 270 nM, RXRa partner concentration 90 nM). The procedure, abridged:
as §1

In assay [12] the test system is PPARg:RXRa IVT, anti-PPARg (NR concentration 270 nM, RXRa partner concentration 90 nM). The procedure, abridged: as §1
Assay [13] relates to PPARg DBDmut:RXRa IVT, anti-PPARg (DBD mutation: PPARg1 K132A/R137A, NR concentration 270 nM, RXRa partner concentration 90 nM). The method in brief: as §1
Assay [14] concerns PPARg DBDmut IVT, anti-PPARg (DBD mutation: PPARg1 K132A/R137A, NR concentration 270 nM). The procedure, abridged: as §1
Assay [15] has as its system PPARg homodimer (NR concentration 180 nM). The method in brief:
as §1

Assay [16] has as its system PXR:RXRa (NR concentration 270 nM, RXRa partner concentration 90 nM). The method in brief: as §1
In assay [17] the test system is PXR homodimer (NR concentration 270 nM). The procedure, abridged:
as §1

For assay [18], the system named is RARa:RXR (NR concentration 270 nM, RXRa partner concentration 90 nM). The procedure, abridged: as §1
Assay [19] deals with RARa homodimer (NR concentration 270 nM). The procedure, abridged:
as §1

In assay [20] the test system is RARb:RXRa (NR concentration 270 nM, RXRa partner concentration 90 nM). The method in brief: as §1

Take GCAACTGGGGCATCAGCAGGTTACCATAACTTAA: the PBM binding z-score in assay [1] was -0.117; in assay [2] it was -0.265; in assay [3], -0.205; in [4], 1.08; in [5], -0.444; in assay [6] it was 1.83. For the same sequence, the PBM binding z-score in assay [7] came to 2.26; in [8] it was 1.76; in [9], 0.0895; in assay [10], 1.1; in [11] it was 5.86; in assay [12] it was 5.15. Besides, the PBM binding z-score in assay [13] is -0.129; in assay [14], 0.0733; in [15] it was 0.577; in assay [16] it was 0.0192; in [17], -0.0956; in assay [18], 0.138. In addition, the PBM binding z-score is -0.393 in [19] and 0.963 in assay [20].

As to ACTATTAGTTGACTTAGAGCAACCGATACGACGC, the PBM binding z-score in assay [1] was -0.404; in [2], 0.0474; in assay [3] it was -0.0686; in assay [4], 0.0226; in [5], 0.635; in assay [6], -0.306. Moreover, the PBM binding z-score in assay [7] is 0.964; in assay [8] it was -0.296; in [9] it was 0.379; in assay [10] it was 0.173; in [11] it was -0.101; in assay [12] it was 0.383. In addition, the PBM binding z-score in assay [13] is 1.2; in assay [14], 1.1; in assay [15], 0.577; in assay [16], -0.152; in assay [17], 0.119; in assay [18] it was -0.00338. Moreover, the PBM binding z-score in assay [19] was 1.16; in assay [20] it was 0.073.

On to CCTTACGGGTCACTGACAGGTTTTAGCATTTGGA, for which the PBM binding z-score was 5.38 in [1]; 3.52 in assay [2]; -0.116 in [3]; 3.31 in [4]; 0.045 in [5]; 5.09 in assay [6]. Further, the PBM binding z-score worked out at 4.18 in assay [7]; 4.36 in assay [8]; 1.27 in assay [9]; 3.04 in assay [10]; 3.46 in assay [11]; 3.56 in assay [12]. For the same sequence, the PBM binding z-score in assay [13] is 0.228; in [14], 0.218; in assay [15], 2.26; in [16], 2.98; in assay [17], -0.502; in assay [18], 4.09. The PBM binding z-score in assay [19] is 1.06; in assay [20], 3.88.

As to ATCGAAAGGTCTAGGTGAGTATAGAGAAAGGGAA, the PBM binding z-score in assay [1] came to 0.504; in [2], 0.836; in assay [3] it was 0.254; in assay [4], 0.163; in assay [5], 0.443; in [6], 0.539. Further, the PBM binding z-score in assay [7] stood at 0.509; in assay [8], 0.366; in assay [9], 0.34; in assay [10] it was 0.331; in assay [11], 0.689; in assay [12], 1.37. For the same sequence, the PBM binding z-score in assay [13] was found to be 0.807; in assay [14], 0.731; in assay [15], 0.408; in [16] it was 0.216; in assay [17] it was 0.272; in [18] it was 0.406. Moreover, the PBM binding z-score in assay [19] turned out to be 0.837; in [20] it was 1.71.

Regarding CAAACTAGGTCAAGGTCAACGTCGGTTTGTGCCA, the PBM binding z-score is 6.57 in assay [1]; 5.33 in assay [2]; 3.32 in [3]; 4.35 in assay [4]; 0.922 in assay [5]; 6.21 in assay [6]. In addition, the PBM binding z-score in assay [7] came to 9.59; in [8], 8.11; in [9] it was 6.56; in [10], 8.58; in assay [11], 8.4; in assay [12] it was 8.81. The PBM binding z-score in assay [13] was found to be 6.29; in assay [14], 2.23; in assay [15] it was 4.73; in [16], 5.27; in [17], 1.97; in assay [18], 5.42. Further, the PBM binding z-score in assay [19] turned out to be 2.12; in [20] it was 5.36.

TCTTGCAGATCAGCAGGTTAAGAAAGCTGGCCAA: the PBM binding z-score in assay [1] is -0.157; in assay [2], -0.083; in [3], -0.809; in [4] it was -0.061; in [5], -1.04; in assay [6], 0.615. Further, the PBM binding z-score in [7] was -0.601; in [8], 0.866; in assay [9] it was 1.59; in assay [10], 1.15; in assay [11] it was 0.806; in assay [12], -0.167. Also, the PBM binding z-score is -1.23 in [13]; -0.975 in assay [14]; -0.869 in assay [15]; -0.219 in assay [16]; -1.1 in [17]; 0.16 in [18]. The PBM binding z-score in assay [19] was -1.56; in assay [20], 0.155.

TAGCCTAGGTCATGGGGGCCAGTATAGTGTCGGC: the PBM binding z-score is 4.96 in assay [1]; 4 in [2]; 0.742 in assay [3]; 4.86 in assay [4]; 5.38 in assay [5]; 4.64 in assay [6]. Also, the PBM binding z-score stood at 4.04 in assay [7]; 4.26 in assay [8]; 1.09 in assay [9]; 3.11 in assay [10]; 1.91 in [11]; 4.23 in assay [12]. For the same sequence, the PBM binding z-score stood at 4.89 in assay [13]; 4.09 in assay [14]; 2.19 in assay [15]; 3.01 in assay [16]; 0.254 in [17]; 3.41 in [18]. Also, the PBM binding z-score was determined as 0.4 in assay [19] and 4.04 in assay [20].
